According to PubChem BioAssay (Tox21):
Results filed as inconclusive are left out. Unmarked numbers belong to inactive results. Activity calls are given as the source filed them. Calls come from the whole dose curve; as a rule, active = well fitted cell-killing curve with a large enough effect in the repeat runs; inconclusive = weak or mixed curves, or effect the other way; inactive = flat fitted curve, though single readings scatter.

Assay: cAMP Responsive Elements (CRE) small molecule antagonists, cell-based qHTS assay: qHTS cell viability counter screen (AID 2060913); note: nearly all actives have a fitted effect of over 40% in size
Settings: CRE-bla HEK293T viability, CellTiter-Glo luminescence, 5 h; series mostly up to 92.4 µM; viability change, negative = cytotoxic: at the top concentration
Outline: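 CRE-bla HEK293T cells were seeded in assay medium with 10% dialyzed FBS, incubated 18 hrs at 37 C, then exposed to compounds plus 0.25 uM final NKH477 for 3 hrs. Viability was read by CellTiter-Glo luminescence after 30 min, in the same wells.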
% is set by controls: 0 for no effect and ±100 for the full control effect; potency is the fitted concentration of half-maximal effect.

**Q.** With `Nc1nc(Cl)cc(Cl)n1` as the molecule, how does the “viability change, negative = cytotoxic” value read?
**A.** Its value is -5.88%.

**Q.** For `CCOc1c(N2CCOCC2)cnn(C)c1=O`, which “viability change, negative = cytotoxic” value is on record?
**A.** The value was 3.39% [at 42.5 µM].

**Q.** Which “viability change, negative = cytotoxic” value does the source give for `O=C1Cc2cc(CCN3CCN(c4nsc5ccccc45)CC3)c(Cl)cc2N1` here?
**A.** The value was 5.63% [at 42.5 µM].

**Q.** For `C/C=C1\[C@H]2C=C(C)C[C@]1(N)c1ccc(=O)[nH]c1C2`, which “viability change, negative = cytotoxic” value is on record?
**A.** The value was -0.989% [at 42.5 µM].

**Q.** With `CCCCCCCC(=O)O` as the molecule, how does the Potency read?
**A.** The Potency was “inactive”.

**Q.** With `C=CCOCC(O)CS(=O)(=O)O` (stereo not given) as the molecule, how does the “viability change, negative = cytotoxic” value read?
**A.** Its value is -1.06%.

**Q.** For `c1ccc(CNc2ncnc3c2ncn3C2CCCCO2)cc1` (stereo not given), which “viability change, negative = cytotoxic” value is on record?
**A.** The value was -0.0063%.

**Q.** With `COC(C)(C)CCCC(C)CC=O` (stereo not given) as the molecule, how does the “viability change, negative = cytotoxic” value read?
**A.** Its value is -0.689%.

**Q.** Which “viability change, negative = cytotoxic” value does the source give for `N#CCc1ccc(Cl)cc1Cl` here?
**A.** Its value is 4.85%.

**Q.** For `CC(=O)O[C@H]1C[C@@H]2CC[C@@]1(C)C2(C)C`, which “viability change, negative = cytotoxic” value is on record?
**A.** Its value is 11.2%.

**Q.** For `COc1cc(C=O)ccc1OC(=O)C(C)C`, which “viability change, negative = cytotoxic” value is on record?
**A.** The value was 1.59%.

**Q.** Which “viability change, negative = cytotoxic” value does the source give for `CCCCCc1ccc(N)cc1` here?
**A.** The value was -3.17%.

**Q.** With `CC(C)(O)CCC(C)(C)O` as the molecule, how does the “viability change, negative = cytotoxic” value read?
**A.** Its value is 1.5%.

**Q.** With `O=C(/C=C/c1ccc(O)c(O)c1)O[C@@H](C(=O)O)[C@@H](OC(=O)/C=C/c1ccc(O)c(O)c1)C(=O)O` as the molecule, how does the “viability change, negative = cytotoxic” value read?
**A.** Its value is 3.4%.

**Q.** With `O=C(O)CCCC[P+](c1ccccc1)(c1ccccc1)c1ccccc1` as the molecule, how does the “viability change, negative = cytotoxic” value read?
**A.** Its value is 5.18% [at 42.5 µM].

**Q.** With `CCCC(C)C=O` (stereo not given) as the molecule, how does the “viability change, negative = cytotoxic” value read?
**A.** Its value is 9.43%.

**Q.** Which “viability change, negative = cytotoxic” value does the source give for `CCSCC` here?
**A.** Its value is -1.42%.

**Q.** For `COc1ccc(O)cc1`, which Potency is on record?
**A.** Its Potency is “inactive”.

**Q.** For `O=C1NCCN1CCN1CCC(c2cn(-c3ccc(F)cc3)c3ccc(Cl)cc23)CC1`, which Potency is on record?
**A.** The Potency was 10.6 µM (active).

**Q.** Which “viability change, negative = cytotoxic” value does the source give for `CCN(CC)CCCN(c1ccccc1)C1Cc2ccccc2C1` here?
**A.** The value was 5.73% [at 42.5 µM].

**Q.** With `COc1ccc2cc(C=O)ccc2c1` as the molecule, how does the “viability change, negative = cytotoxic” value read?
**A.** The value was 0.28% [at 42.5 µM].

**Q.** For `Nc1cccc(N)c1`, which Potency is on record?
**A.** Its Potency is “inactive”.

**Q.** For `COC(=O)c1c(C)cc(O)c(C)c1O`, which “viability change, negative = cytotoxic” value is on record?
**A.** The value was 4.57%.

**Q.** With `O=C(c1ccc(Cl)cc1)c1ccc(Cl)cc1` as the molecule, how does the “viability change, negative = cytotoxic” value read?
**A.** The value was -5.75%.

**Q.** For `Cc1ccc(C(C)c2ccc(C)c(C)c2)cc1C`, which “viability change, negative = cytotoxic” value is on record?
**A.** The value was -10.2%.

**Q.** With `Cc1ccc2ccccc2c1[N+](=O)[O-]` as the molecule, how does the “viability change, negative = cytotoxic” value read?
**A.** The value was -0.981%.

**Q.** Which “viability change, negative = cytotoxic” value does the source give for `NC(=O)CCCCC(N)=O` here?
**A.** Its value is 1.33%.

**Q.** For `CN1C[C@H](C(=O)N[C@]2(C)O[C@@]3(O)[C@@H]4CCCN4C(=O)[C@H](Cc4ccccc4)N3C2=O)C[C@@H]2c3cccc4[nH]cc(c34)C[C@H]21`, which “viability change, negative = cytotoxic” value is on record?
**A.** The value was 4.35% [at 42.5 µM].

**Q.** For `COc1ccc(Nc2ccccc2)c(C)c1`, which Potency is on record?
**A.** The Potency was “inactive”.

**Q.** Which Potency does the source give for `CC1(C)CC(N)CC(C)(CN)C1` (stereo not given) here?
**A.** The Potency was “inactive”.

**Q.** With `CCCCCCCCCC(C)=O` as the molecule, how does the “viability change, negative = cytotoxic” value read?
**A.** The value was 5.55%.

**Q.** Which “viability change, negative = cytotoxic” value does the source give for `CN(C)CCC[C@@]1(c2ccc(F)cc2)OCc2cc(C#N)ccc21` here?
**A.** The value was 10.1% [at 42.5 µM].

**Q.** Which Potency does the source give for `CCCCCCCCCCCO` here?
**A.** Its Potency is “inactive”.

**Q.** For `CC(=O)Nc1c(I)cc(I)c(C(=O)O)c1I`, which “viability change, negative = cytotoxic” value is on record?
**A.** Its value is -2.56% [at 42.5 µM].

**Q.** Which “viability change, negative = cytotoxic” value does the source give for `CC(O)CN(CCCN(C)C)CCCN(C)C` (stereo not given) here?
**A.** Its value is 0.412%.

**Q.** With `CCCCCCC(C)(C)C(=O)O` as the molecule, how does the “viability change, negative = cytotoxic” value read?
**A.** Its value is 5.44%.

**Q.** For `CCCCCCCCCCCCCCCCC`, which “viability change, negative = cytotoxic” value is on record?
**A.** Its value is 3.12%.

**Q.** For `CCOc1ccccc1OCC`, which “viability change, negative = cytotoxic” value is on record?
**A.** The value was -0.598%.

**Q.** For `O=C(O)C[C@H](NC(=O)OCc1ccccc1)C(=O)O`, which “viability change, negative = cytotoxic” value is on record?
**A.** Its value is 1.49%.

**Q.** Which Potency does the source give for `O=C1OC2(c3ccc(O)cc3Oc3cc(O)ccc32)c2ccccc21` here?
**A.** Its Potency is “inactive”.
